aSyn yeast inh – inhibitors of alpha-synuclein toxicity in yeast | AID 652106 | Potency, µM (top dose mostly 46.1 µM), without a hit: at the highest dose growth rescue (activation), usual class: activators | Yeast expressing alpha-synuclein, growth rescue, BacTiter-Glo, 24 h | actives 0.14% (n = 370,000); further: % of control where 0% means no effect; nearly all actives have a fitted effect of over 65% in size
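Rescue of yeast growth: cells expressing toxic alpha-synuclein, induced in galactose at OD600 0.02, incubated with compound 24 h at 30 C. ATP luminescence quantified growth; inhibitors of toxicity appear as activators.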
FUS suppressor – rescues growth of FUS-expressing yeast; S. cerevisiae FUS-expressing, growth rescue, OD600, 24 h; Potency, µM (series often up to 76.6 µM), usual class: activators; actives 0.24% (n = 390,000);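 further: plate controls were DMSO vehicle for no effect and reference control for full effect; nearly all actives have a fitted effect of over 55% in size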
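Galactose (2%) drives FUS expression in yeast precultured in raffinose; seeding density OD 0.005. Test compounds incubated 24hr at 30C and 99% humidity before absorbance at 600 nm was measured.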
MmCpn inh – M. maripaludis TRiC chaperonin inhibition; Potency, µM (highest dose often 76.9 µM), for inactives: at the highest dose activity, negative = inhibition, hits mostly inhibitors; purified Mm-Cpn ATPase, ADP Transcreener TR-FRET; AID 504842; actives 0.031% (n = 330,000); further: on the % scale 0 is the no-effect control and ±100 the full control effect; nearly all actives have a fitted effect of over 80% in size
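Compound-treated chaperonin, 25 nM final, turns over 10 uM ATP at 37°C for 30 min following a 10 min preincubation; ADP generated competes with ADP-d2 for Eu-cryptate antibody, lowering FRET.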
Abeta yeast res – compounds reversing amyloid beta toxicity in yeast; yeast expressing A-beta42, growth rescue, OD600, 48 h; response scale: 0% DMSO, 100% iron-clioquinol control; Potency, µM (series often up to 46.1 µM), actives largely listed as activators; actives 0.063% (n = 410,000); AID 1347071; further: nearly all actives have a fitted effect of over 55% in size
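Yeast growth medium received pinned compounds, then yeast cells expressing toxic A-beta were added; plates incubated at 30 C for 48 hr. Growth read as absorbance at 600 nm, normalized to DMSO and equimolar FeCl3 plus clioquinol controls.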
TDP-43 yeast inh – TDP-43 toxicity inhibition in yeast | TDP-43 expressing yeast growth rescue, BacTiter-Glo, 24 h | Potency, µM (series often up to 46.1 µM), for the others: at the top dose growth rescue (activation), most hits filed as activators | actives 1.8% (n = 410,000) | AID 652104; further: % of control where 0% means no effect; nearly all actives have a fitted effect of over 50% in size
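Growth rescue of TDP-43-toxic yeast measured as ATP luminescence (BacTiter-Glo). Cells grown to mid-log in raffinose, induced in galactose at OD600=0.02, exposed to compound 24 hr at 30 deg C.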
ClpP mod – qHTS Assay for Activators of ClpP. ATP-dependent Clp protease proteolytic subunit (Bacillus subtilis (strain 168)), P80244. purified B. subtilis ClpP, FRET peptide cleavage, 20 min. Potency, µM (series often up to 57.5 µM), inactives show at the top dose activity change, negative = active. actives 1.9% (n = 340,000). AID 651965, 2013; active means well fitted falling curve with a large enough effect; inconclusive means small, poorly fitted or top-dose-only effect; inactive means no such curve, though single readings can be large or run the other way; further: the source files actives as falling curves though it sought activators and does not explain the sign; nearly all actives have a fitted effect of over 65% in size
Target sequence (P80244 whole entry, looked up): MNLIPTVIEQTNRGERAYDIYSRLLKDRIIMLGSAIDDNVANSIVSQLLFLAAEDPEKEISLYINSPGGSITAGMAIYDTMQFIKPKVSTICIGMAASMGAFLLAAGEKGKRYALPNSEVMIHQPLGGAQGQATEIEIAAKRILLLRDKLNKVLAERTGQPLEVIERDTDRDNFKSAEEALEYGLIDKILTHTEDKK
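Purified B. subtilis ClpP, 10 microg/mL final in Tris/HCl pH8 with KCl, BSA, glycerol and Tween-20, cleaved an Abz/nitrotyrosine-quenched decapeptide. Fluorescence (ex 320, em 430) was read at 0 and 20 min at room temperature. Delta was normalized to 5.8 microM ADEP and DMSO/no-enzyme controls.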
Numbers without * were called inactive; i = inactive; ? = inconclusive; / = no result given; [ ] = another dose, or the depositor's remark. The list is not random: actives were taken first. Their share in the collection is about 3.6%. Unless noted, the call rests on the fitted dose curve; in most records, active means well fitted curve in the direction sought with a large enough effect; inconclusive means small, poorly fitted or top-dose-only effect, or another doubt; inactive means no such curve, though single readings can be large; an effect the other way counts as inactive or inconclusive. Potency means the concentration at half of the fitted maximal effect.

SMILES	aSyn yeast inh	FUS suppressor	MmCpn inh	Abeta yeast res	TDP-43 yeast inh	ClpP mod
COCCCn1c(-c2ccccc2Cl)n[nH]c1=S	-0.2%	i	1.2%	i	15.5%	25.1µM*
Cc1cccc(-n2c3nc(=O)n(C)c(=O)c-3cc3c(Cl)cccc32)c1C	/	i	/	i	6.6%	-2.0%
CCN(c1ccccc1)S(=O)(=O)c1cc(Br)cc2c1N(C(=O)C1CC1)CC2	/	i	/	i	3.1%	-4.7%
CC(C)(C)n1nnnc1CN(Cc1ccco1)Cc1cc2cc3c(cc2[nH]c1=O)OCO3	-1.3%	i	0.9%	i	22.4%	28.2µM*
C=CCN1C(=O)c2ccc(C(=O)N(C)CC(=O)Nc3ccccc3C(F)(F)F)cc2C1=O	-0.7%	i	-2.6%	i	-5.7%	-8.5%
COc1cccc(CC2CC(=O)N(CCc3ccc4c(c3)OCO4)C2=O)c1 (centres undefined)	3.8%	i	0.8%	i	20µM*	-1.6%
Cc1ccccc1-c1nc(CNC(=O)NC2CCCCC2)c(C)o1	/	i	/	i	19.5%	-3.0%
O=C(Cc1ccc(OCC2CCCCC2)cc1)NO	22.4µM*	/	/	/	/	-0.5%
COC(=O)c1cc2sc(Cl)cc2n1Cc1nc(-c2ccccc2C)oc1C	/	i	/	i	9.5%	-1.7%
Clc1ccc(OCCn2c(-c3ccco3)nc3ccccc32)cc1	/	i	0.9%	i	?	?
O=C(NCCNc1ccc([N+](=O)[O-])cc1C(F)(F)F)c1ccccc1	11.6%	/	0.1%	i	22.4µM*	-0.8%
Cc1ccc2c(c1)-c1c(cnc3cc(-c4ccc(Cl)cc4)nn13)CO2	/	i	/	i	21.8%	17.8µM*
COCCn1c(CCC(=O)O)ccc1-c1cccs1	10.8%	i	-3.7%	i	-17.6%	/
COc1ccccc1N1CCN(C(=O)c2cc(C3CC3)on2)CC1	1.2%	i	-0.2%	i	12.6µM*	0.0%
C[C@@]12C(=O)Nc3ccc(Cl)cc3C(=O)N1[C@H]1c3ccccc3OC[C@@H]1[C@@H]2c1ccccc1	-1.6%	28.2µM*	-17.5%	i	-46.6%	-23.6%
O=C(Cc1cccs1)Nc1nnc(-c2ccncc2)s1	-6.3%	i	?	i	-19.3%	28.2µM*
COc1ccc2c(c1)c1nnc(SC)nc1n2C	3.55µM*	i	2.8%	i	2.82µM*	0.8%
CCc1ccc2oc(C(=O)Nc3cccnc3)c(C)c2c1	-2.4%	i	0.6%	i	-8.5%	-16.1%
Cc1ccccc1-c1nnc(SCCOc2ccc3c(C)cc(=O)oc3c2)o1	2.9%	i	1.1%	i	10.6%	25.1µM*
CC(C)CN1CC(C)C(=O)NC1=S (centres undefined)	-1.3%	/	/	i	16.6%	28.2µM*
Cc1ccc(C)c(N2CCN(C(=O)c3ccccc3Br)CC2)c1	16.4%	i	0.4%	i	29.0%	-1.1%
Cn1c(C(=O)NCc2ccccc2)cc2oc3ccccc3c21	5.8%	i	-0.4%	i	17.0%	25.1µM*
CCC[C@H]1[C@@H](OC(=O)NCc2ccc(C)cc2)CC[C@@]23CCCN2C(=O)CCC[C@@H]13	/	i	/	/	/	/
COc1ccc2cc(C(=O)NCc3ccco3)c(=Nc3ccc(C(=O)O)cc3)oc2c1	2.0%	?	-0.1%	i	16.2%	20µM*
O=C(c1ccc(F)cc1)N1CCc2c([nH]c3ccccc23)C1c1ccc(Cl)cc1 (centres undefined)	/	i	/	i	-13.5%	-3.2%
SMILES	aSyn yeast inh	FUS suppressor	MmCpn inh	Abeta yeast res	TDP-43 yeast inh	ClpP mod
O=C(C1CCCN(S(=O)(=O)c2cccs2)C1)N1CCN(c2ccccc2F)CC1 (centres undefined)	/	i	/	i	21.8%	1.5%
Cc1ccc(-c2noc(CSc3nnc(-c4ccncc4)n3-c3ccc(C)cc3)n2)cc1	20.2%	i	0.3%	i	-5.5%	-0.2%
Cc1ccc2c(c1)-c1c(cnn1CC(=O)N(Cc1ccco1)C1CCCCC1)CO2	14.7%	i	-0.7%	i	35.5µM*	0.0%
CC(C)(C)C(=O)Nc1nnc(SCC(=O)Nc2nccs2)s1	2.4%	/	2.0%	i	-3.5%	20µM*
CCOc1cccc(/C=C/c2ccc3cccc(O)c3n2)c1OC	9.6%	i	0.4%	i	19.7%	/
Cn1c(=O)c2c(nc(Br)n2CC(=O)c2cccs2)n(C)c1=O	6.7%	?	-4.2%	i	-46.5%	28.2µM*
CC(=O)c1cc(CC=C(C)C)c(O)c(CC=C(C)C)c1O	-0.6%	i	-0.6%	i	6.8%	28.2µM*
CC1(C)Cc2c(C#N)c(SCCO)nc(N3CCOCC3)c2CO1	0.1%	i	-1.8%	i	-2.2%	-1.8%
CCc1ccc2oc(C(=O)NCCc3ccc(OC)c(OC)c3)cc(=O)c2c1	/	i	/	i	49.6%	-1.8%
Cc1ccc(S(=O)(=O)Cc2ccc(C(=O)N3CCN(c4cccc(C)c4C)CC3)o2)cc1	12.8%	?	-0.5%	i	22.4µM*	1.1%
O=[N+]([O-])c1ccc(C(=S)N2CCN(c3ccc(F)cc3)CC2)cc1	4.0%	i	-7.5%	i	?	/
O=C(Nc1nc(-c2cccs2)cs1)c1ccc(Cl)cc1	-32.7%	i	-16.6%	i	35.5µM*	-14.5%
O=C(/C=C/c1ccc(Cl)cc1Cl)c1nc2ccccc2[nH]1	25.4%	i	-2.2%	i	11.2µM*	-8.2%
Cc1cc(C)n(-c2nc(Nc3ccccc3C(F)(F)F)nc(-n3nc(C)cc3C)n2)n1	?	?	0.2%	i	20µM*	-14.0%
COC(=O)[C@]12CCCCC=C1N(Cc1ccco1)C(=O)[C@H](CC(=O)N1CCC(c3ccccc3)CC1)C2	6.8%	i	/	i	12.6µM*	0.6%
Cc1cccc(C)c1OCc1cc(=O)n2c3c(sc2n1)CCCC3	/	i	/	i	35.5µM*	4.4%
COC(=O)[C@]12C[C@H](CC(=O)N3CCN(C(=O)C4CC4)CC3)C(=O)N(Cc3cccc4ccccc34)C1=C[C@H](C1CCCC1)O[C@@H]2C	/	20µM*	/	/	/	/
O=S(=O)(N[C@@H]1CCCC[C@H]1N1CCOCC1)c1ccc(Cl)cc1	/	i	/	/	/	/

High-throughput results deposited in PubChem by National Center for Advancing Translational Sciences (NCATS).
